# From PubChem BioAssay
# Active and inactive are the calls of the source.
# Assays:
# [1] = system: Human papillomavirus type 1a protein E7 (residues 44-93); assay: small molecules binding HPV E7 44-93 – biochemical, small-molecule microarray, residues 44-93, 635 nm fluorescence, primary screen (AID 1108); settings: fluorescence 635 nm, higher = more signal;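 also: E7 fragment applied at 1 µg/mL in TBST for 1 h at 4 C; score combines spot fluorescence with its signal to noise ratio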
# [2] = hepatitis C replication reporter changes, two-sided – Huh7 cells, luciferase reporter, HCV replication inhibitor project, primary screen (AID 1109); settings: Huh7 HCV replicon luciferase reporter, 48 h; higher = more signal;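 also: huh7 hepatoma cells harbouring a luciferase neomycin HCV replicon reporter; luciferase luminescence as measure of HCV replicon replication; test concentration not given here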
# [3] = molecular target: Left-right determination factor 2 (Homo sapiens) (UniProt O00292); assay: small molecules binding LEFTY2 protein – biochemical, small-molecule microarray, 635 nm fluorescence scan, primary screen (AID 1110); settings: higher = more signal
# [4] = molecular target: Calmodulin-1 (Homo sapiens) (UniProt P0DP23); assay: small molecules binding calmodulin-1 with EGTA – biochemical, small-molecule microarray, Cy5-labelled CALM1, profiling panel (AID 1111); settings: Cy5-CALM1 binding fluorescence, higher = more signal;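 also: labelled calmodulin applied in Tris saline Tween buffer holding calcium plus EGTA and DTT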
# [5] = molecular target: Calmodulin-1 (Homo sapiens) (UniProt P0DP23); assay: small molecules binding Ca-loaded calmodulin-1 – biochemical, small-molecule microarray, Cy5-labelled CALM1, plus calcium, artefact control for SMM control-protein annotation, profiling panel (AID 1112); settings: Cy5-CALM1 binding fluorescence, higher = more signal;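 also: score merges spot fluorescence with signal to noise from triplicate slides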
# [6] = probe aWnt5a binding to arrayed compounds – biochemical, biotinylated probe, 635/667 nm fluorescence, primary screen (AID 1113); settings: small-molecule microarray, higher = more signal;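 also: score merges 667 nm fluorescence intensity with signal-to-noise per printed feature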
# [7] = probe aShh binding to arrayed compounds – biochemical, biotinylated probe, 635/667 nm fluorescence, primary screen (AID 1114); settings: small-molecule microarray, higher = more signal;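 also: probe is biotin-labelled aShh protein from a stem cell growth factor screen; measures binding of labelled protein to compounds printed on the slide; score merges feature fluorescence at 667 nm with signal-to-noise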
# [8] = probe aNog binding to arrayed compounds – biochemical, biotinylated probe, 635/667 nm fluorescence, primary screen (AID 1115); settings: small-molecule microarray, higher = more signal;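 also: probe is biotinylated aNog protein used at 0.15 µg/mL for 1 h at 4 C; z-score combines 667 nm fluorescence of each spot with its signal to noise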
# [9] = molecular target: Torsin-1A-interacting protein 1 (Homo sapiens) (UniProt Q5JTV8); assay: compound microarray binding of lysate hLAP1 – cell lysate, small-molecule microarray, COS7 lysate, 635/667 nm fluorescence, primary screen (AID 1116); settings: 635 nm fluorescence, higher = more signal
# [10] = molecular target: Alpha-bungarotoxin (Bungarus multicinctus) (UniProt P60615); assay: compounds binding labelled alpha-BTX control protein – biochemical, small-molecule microarray, Alexa647 label, 635/667 nm fluorescence, artefact control for SMM control protein annotation, profiling panel (AID 1117); settings: alpha-BTX-A647 binding fluorescence, higher = more signal
# Albumin (Bos taurus) = Albumin (Bos taurus) (UniProt P02769); assay: compounds binding labelled BSA control protein – biochemical, small-molecule microarray, Alexa647 label, 635/667 nm fluorescence, artefact control for SMM control protein annotation, profiling panel (AID 1118); settings: BSA-A647 binding, fluorescence 635 nm, higher = more signal;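 also: score merges 667 nm emission intensity and signal-to-noise per printed compound spot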
# [11] = probe aXIP binding to arrayed compounds – biochemical, NeuroSMM set, 635/667 nm fluorescence, primary screen (AID 1119); settings: small-molecule microarray, higher = more signal, called active from +8 up or from −8 down;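 also: probe is the protein aXip251-270 applied at 1 µg/mL to compound-printed slides; binding of probe to printed compounds measured as 667 nm fluorescence plus signal to noise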
# [12] = probe aNOTCH3 binding on compound microarray – biochemical, small-molecule microarray, 635/667 nm fluorescence, primary screen (AID 1120); settings: higher = more signal;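 also: probe is a biotin-tagged antibody raised against NOTCH3 rather than NOTCH3 protein; score merges spot fluorescence near 667 nm with spot signal to noise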
# [13] = probe aNOTCH2 binding on compound microarray – biochemical, small-molecule microarray, 635/667 nm fluorescence, primary screen (AID 1121); settings: higher = more signal;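 also: score merges feature fluorescence read at 667 nm with its signal to noise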
# [14] = molecular target: Carbonic anhydrase 2 (Homo sapiens) (UniProt P00918); assay: compounds binding carbonic anhydrase 2 – biochemical, small-molecule microarray, Alexa647-labelled CAII, profiling panel (AID 1122); settings: CAII-A647 binding fluorescence, higher = more signal
# [15] = COS7 lysate on small-molecule microarray, probe aHis, 635 nm (AID 1123); settings: COS7 cell lysate, fluorescence, higher = more signal;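 also: z-score combines 667nm fluorescence intensity with signal-to-noise per printed compound spot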
# [16] = probe aLAP1 signal on lysate-treated microarray – cell lysate, small-molecule microarray, COS7 lysate, primary screen (AID 1124); settings: probe aLAP1, fluorescence, higher = more signal;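 also: lysate comes from COS7 cells expressing LAP1 and is applied at 0.3 µg/mL; score merges spot fluorescence near 667 nm with signal-to-noise over triplicate slides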
# Sam68 (KHDRBS1) = assay: compounds binding KHDRBS1 protein – biochemical, small-molecule microarray, 635 nm fluorescence, primary screen (AID 1125); settings: higher = more signal;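 also: score merges 667 nm channel intensity with signal to noise over triplicate slides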
# [17] = system: Chordin-like protein 2 (CHRDL2); assay: compounds binding chordin-like 2 – biochemical, small-molecule microarray, 635 nm fluorescence, primary screen (AID 1126); settings: fluorescence 635 nm, higher = more signal;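 also: printed compound slides probed with Chrdl2 protein at 4 µg/mL for 1 h at 4 C; score merges 667 nm emission intensity with signal to noise over three replicate slides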
# [18] = molecular target: Concanavalin-A (Canavalia ensiformis) (UniProt P02866); assay: compounds binding concanavalin A lectin – biochemical, small-molecule microarray, Alexa647 label, 635 nm, artefact control for SMM control protein annotation, primary screen (AID 1127); settings: ConA-A647 binding fluorescence, higher = more signal;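 also: z combines 667 nm emission intensity with signal-to-noise across three replicate slides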
# Concanavalin-A (Canavalia ensiformis), sequence (P02866 whole entry, looked up): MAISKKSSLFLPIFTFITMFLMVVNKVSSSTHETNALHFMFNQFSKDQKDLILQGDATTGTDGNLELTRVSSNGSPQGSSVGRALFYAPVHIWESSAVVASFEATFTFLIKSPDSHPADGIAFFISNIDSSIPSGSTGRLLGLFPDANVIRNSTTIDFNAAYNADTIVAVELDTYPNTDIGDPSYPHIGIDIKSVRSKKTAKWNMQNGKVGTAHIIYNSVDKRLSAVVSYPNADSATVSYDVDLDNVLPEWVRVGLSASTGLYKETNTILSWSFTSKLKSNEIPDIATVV
# Albumin (Bos taurus), sequence (P02769 whole entry, looked up): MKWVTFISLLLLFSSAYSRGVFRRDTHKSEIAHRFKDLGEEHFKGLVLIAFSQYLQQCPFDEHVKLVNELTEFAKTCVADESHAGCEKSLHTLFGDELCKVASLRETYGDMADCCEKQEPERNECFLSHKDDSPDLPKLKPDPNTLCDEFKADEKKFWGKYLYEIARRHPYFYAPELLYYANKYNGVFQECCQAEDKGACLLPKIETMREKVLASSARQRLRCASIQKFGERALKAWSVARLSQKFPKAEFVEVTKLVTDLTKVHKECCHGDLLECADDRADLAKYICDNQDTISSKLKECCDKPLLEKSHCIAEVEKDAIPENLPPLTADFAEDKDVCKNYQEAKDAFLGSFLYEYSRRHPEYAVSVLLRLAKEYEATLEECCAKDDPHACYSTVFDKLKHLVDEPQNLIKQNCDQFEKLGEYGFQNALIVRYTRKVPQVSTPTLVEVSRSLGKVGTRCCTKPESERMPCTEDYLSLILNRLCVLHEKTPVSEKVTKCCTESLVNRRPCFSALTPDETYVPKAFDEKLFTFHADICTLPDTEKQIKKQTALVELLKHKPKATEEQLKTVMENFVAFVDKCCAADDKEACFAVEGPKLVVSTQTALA
# Left-right determination factor 2 (Homo sapiens), sequence (O00292 whole entry, looked up): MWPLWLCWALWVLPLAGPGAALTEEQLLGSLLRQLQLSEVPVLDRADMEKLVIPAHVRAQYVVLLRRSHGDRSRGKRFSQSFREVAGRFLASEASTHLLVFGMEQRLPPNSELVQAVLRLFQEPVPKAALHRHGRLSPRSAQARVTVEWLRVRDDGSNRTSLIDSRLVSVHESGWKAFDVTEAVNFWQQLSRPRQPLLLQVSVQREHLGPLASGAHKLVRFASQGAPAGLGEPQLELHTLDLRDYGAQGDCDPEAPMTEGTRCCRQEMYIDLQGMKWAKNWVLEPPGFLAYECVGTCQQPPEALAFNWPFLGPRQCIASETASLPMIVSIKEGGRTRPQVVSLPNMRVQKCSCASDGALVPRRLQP
# Alpha-bungarotoxin (Bungarus multicinctus), sequence (P60615 whole entry, looked up): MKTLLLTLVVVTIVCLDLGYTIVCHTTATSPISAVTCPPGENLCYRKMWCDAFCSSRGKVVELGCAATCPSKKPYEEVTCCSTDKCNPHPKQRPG
# Torsin-1A-interacting protein 1 (Homo sapiens), sequence (Q5JTV8 whole entry, looked up): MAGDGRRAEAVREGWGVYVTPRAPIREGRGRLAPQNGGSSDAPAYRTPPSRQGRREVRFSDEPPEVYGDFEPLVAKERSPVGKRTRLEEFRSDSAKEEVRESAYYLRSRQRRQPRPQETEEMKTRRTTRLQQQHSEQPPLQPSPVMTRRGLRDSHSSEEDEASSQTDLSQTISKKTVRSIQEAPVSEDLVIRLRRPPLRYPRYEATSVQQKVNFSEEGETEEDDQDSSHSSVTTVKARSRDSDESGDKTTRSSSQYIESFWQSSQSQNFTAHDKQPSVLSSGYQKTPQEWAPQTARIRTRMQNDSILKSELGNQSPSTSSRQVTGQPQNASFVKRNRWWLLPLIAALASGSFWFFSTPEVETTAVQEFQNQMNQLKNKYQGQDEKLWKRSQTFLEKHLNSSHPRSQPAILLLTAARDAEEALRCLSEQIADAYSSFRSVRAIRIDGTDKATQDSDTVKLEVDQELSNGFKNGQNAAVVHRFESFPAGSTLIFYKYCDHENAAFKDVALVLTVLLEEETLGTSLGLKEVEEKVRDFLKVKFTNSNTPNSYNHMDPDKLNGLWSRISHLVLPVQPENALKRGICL
SMILES,composite z-score [1],z-score [2],composite z-score [3],composite z-score [4],composite z-score [5],composite z-score [6],composite z-score [7],composite z-score [8],composite z-score [9],composite z-score [10],composite z-score (Albumin (Bos taurus)),composite Z-score [11],composite z-score [12],composite z-score [13],composite z-score [14],composite z-score [15],composite z-score [16],composite z-score (Sam68 (KHDRBS1)),composite z-score [17],composite z-score [18]
C=CC[C@]1(C(=O)N2CCOCC2)N=C(c2ccc(OCCCO)cc2)O[C@H]1c1ccccc1,1.18,-0.716,-0.42,0.732,1.14,-0.0512,0.218,1.53,2.09,2.05,0.758,-0.128 (inactive),0.0225,-0.0906,0.785,3.15,0.446,0.618,-0.0547,1.09
C=CCOC(=O)[C@@H]1[C@H]2C(=O)O[C@H](c3ccccc3)[C@H](c3ccccc3)N2[C@H](c2ccc(OCCOC(=O)[C@@H]3C[C@@H]4C(=O)N[C@@H](Cc5ccccc5)C(=O)N4[C@@H]3c3cccc(OCCO)c3)cc2)[C@@]12C(=O)Nc1ccc(I)cc12,1.36,-1.34,0.692,-0.0116,-0.137,-0.0516,-0.0211,1.07,1.31,1.25,-0.912,-0.292 (inactive),-0.0328,-0.0389,0.537,1.1,0.283,1.31,1.11,0.795
Cc1ccc(S[C@]2(C(=O)NCCN3CCOCC3)CC(=O)N(Cc3cc(C(F)(F)F)cc(C(F)(F)F)c3)[C@@H]2c2ccc(CO)cc2I)cc1,0.105,-1.59,-1.45,-0.452,0.492,-0.176,-0.331,-0.389,-0.604,-0.306,0.59,-1.18 (inactive),-0.214,-0.164,0.661,0.373,-0.0586,0.134,-1.16,-0.13
COc1cc2c(cc1OC)CN(C(=O)[C@@H]1[C@H]3C(=O)O[C@H](c4ccccc4)[C@H](c4ccccc4)N3[C@H](c3ccccc3OCCO)[C@@]13C(=O)Nc1ccc(C#CCNC(N)=O)cc13)CC2,0.644,-1.01,0.17,1.36,0.478,0.0744,0.155,1.12,1.29,1.9,0.301,0.545 (inactive),0.37,-0.0251,0.377,2.65,1.15,1.31,0.981,1.11
O=C1c2ccccc2[C@@]2(Cc3ccccc3N(Cc3ccccc3)C2=O)[C@H](c2ccc(CO)cc2)N1C1CCCCC1,0.438,-0.717,0.186,0.0329,-0.105,-0.202,0.0062,-0.444,-0.345,0.0868,-0.841,0.0066 (inactive),-0.141,-0.14,0.416,1.03,0.432,0.689,0.685,1.01
C=CC(COC(C)=O)NS(=O)(=O)c1ccc(Br)cc1 (stereo not given),0.62,-0.437,0.65,-0.467,-0.883,0.093,0.0948,-0.149,0.366,0.601,-0.68,0.0518 (inactive),-0.0337,-0.133,-0.0235,-0.01,0.0423,0.591,0.912,0.682
